Tgondii IFNg = T. gondii growth inhibition under IFN-gamma. activity change, negative = inhibition, % (test concentration not listed). Toxoplasma gondii growth in IFN-gamma-treated host cells; active compounds read low. 69,000 compounds, 3.8% hits; in the data active = activity change below about -70%, passing the limit was not always enough;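 note: host cells are HeLa cells infected with Toxoplasma gondii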
Active calls of the source: *; i = inactive; ! = a repeat was not active. Many of the other results were omitted from the sample, so hits are more common in it than they were.

SMILES | Tgondii IFNg
CCN1CC[C@@]2(CN(c3ncccn3)C[C@H]2c2ccccc2)C1=O | -68
COc1ccc(C(=O)N2CCC3(CC2)Nc2cc(F)ccc2-n2cccc23)cc1 | 69
O=C(Cn1ncc2c(N3CCCCCC3)ncnc21)NCc1ccc(F)cc1F | -93*
COc1ccc(C2N(c3ccc(C)cc3)CCN2c2ccc(C)cc2)cc1OC | 54
Cc1c(-c2ccccc2)n(-c2ccccc2)c2ccccc12 | -90*
COc1cc(N2CCOC3(COCCN(CCN(C)C)C3)C2)ncn1 (configuration not stated) | 3
COc1ccc(C2c3[nH]c4ccccc4c3CCN2C(=O)c2ccc(Br)cc2)cc1 (configuration not stated) | -89*
CO[C@@H]1CN(C)C(=O)c2ccc(NC(=O)c3cccnc3)cc2OC[C@@H](C)N(CC2CCCCC2)C[C@H]1C | 144
O=C(Nc1ccc([N+](=O)[O-])cc1Cl)c1cc(Cl)ccc1O | -76*!
O=C(NC1CCN(c2cnccn2)CC1)c1ccccc1C1CCNC1 (configuration not stated) | 3
COc1cc(Nc2nc(-c3nnc(-c4cccc(C)c4)o3)nc3ccccc23)cc(OC)c1 | -130*
CCCCCCCCCCCCCCCCn1cc[n+](Cc2ccccc2)c1C | -79*
COC(=O)NC(C(=O)N[C@@H](Cc1ccccc1)C(O)CN(Cc1ccc(-c2ccccn2)cc1)NC(=O)C(NC(=O)OC)C(C)(C)C)C(C)(C)C (some centres not stated) | -7
Cc1nc(CN(C(=O)c2ccccc2N2CCOCC2)C(C)C)no1 | 48
Cc1ccc(-n2[nH]c(C)c(CC(=O)O)c2=O)cc1 | 78
Cc1noc([C@@]23COC[C@@H]2CN(C(=O)c2ccc(C)o2)C3)n1 | -4
Cc1oc(-c2ccc(C(=O)NCCC(C)C)cc2)nc1CN1CCN(c2ccccc2)CC1 | -38
N#CC1C(=O)Nc2sc(C(=O)c3ccc(Br)cc3)c(N)c2C12CCCCC2 (configuration not stated) | -42
C[C@H](O)C#Cc1ccc([C@H]2[C@H]3CN(CC4CC4)CCCCN3[C@H]2CO)cc1 | 4
Cc1c(Cl)cccc1NC(=O)CN1C(=O)CCc2cc(S(=O)(=O)N3CCCCC3)ccc21 | -11
COc1cc(C(=O)Nc2ccc(-c3nc(-c4ccc(C)cc4)co3)cc2)cc(OC)c1OC | 16
Cn1c(=O)c2c(nc(Oc3ccccc3Br)n2C)n(C)c1=O | -75*
CCCNC(=O)[C@@H]1[C@@H](CO)[C@@H]2Cn3c(cccc3=O)[C@@H]2N1Cc1cccc(F)c1 | -2
Cc1ccc(NC2=CC(=O)c3sc(C)nc3C2=O)cc1 | -76*
O=C(c1cccc(F)c1)N1CCc2c([nH]c3ccccc23)C1c1ccc(F)cc1 (configuration not stated) | 141
SMILES | Tgondii IFNg
Cc1oc(-c2ccc(C(=O)NC3CCCCCC3)cc2)nc1CN1CCN(c2ccccc2)CC1 | -26
Cc1ccc(CN2CCC3(CC2)OC(C(=O)Nc2cccnc2C)Cn2ccnc23)cc1 (configuration not stated) | 15
O=c1cc(N2CCOCC2)nc2c3ccccc3ccn12 | -2
CN1C(C(=O)Nc2ccccn2)C(=O)c2ccccc2S1(=O)=O (configuration not stated) | 6
c1ccc(-c2cc3ncnc(NCc4ccc5c(c4)OCO5)c3s2)cc1 | -105*
CCc1ccc(NC(=O)Cn2ncc3c(N4CCOCC4)ncnc32)cc1 | 108
Cn1cnc2cc3c(Nc4cccc(Br)c4)ncnc3cc21 | 1
Cc1nc(-c2ccc(F)cc2)sc1CCNC(=O)c1ccc(Cl)cc1 | -58
COC(=O)C1=C(C)NC(C)=C(C(=O)OCC(C)C)C1c1ccccc1[N+](=O)[O-] (configuration not stated) | 17
CCOc1ccc(N(C)C(=O)CN2C(=O)CCc3cc(S(=O)(=O)N4CCCCC4)ccc32)cc1 | 1
CO[C@@H](CN(C)S(=O)(=O)c1cccc(Cl)c1)[C@@H](C)CN(C(=O)Nc1ccccc1F)[C@H](C)CO | -32
O=C(Cc1ccccc1)N1CCn2nnc(COc3cccnc3)c2C1 | 6
FC(F)(F)c1cc(N/N=C2/CCSc3sccc32)cc(C(F)(F)F)c1 | -103*
COc1ccccc1NC(=O)CSc1nc2ccccc2n1CC(=O)N1CCOCC1 | 6
COc1ccccc1-c1nc(Cn2nnc(C(=O)Nc3c(C)cc(C)cc3C)c2C)c(C)o1 | 426
Nc1nc(CCNC(=O)c2cn(CCC3CCCCC3)nn2)cs1 | -18
Cc1ccc2c(c1)C(=O)NC1(CCN(C(=O)NCc3ccccc3)CC1)N2C | 23
COc1ccc(-c2cc(N)nc(N)n2)cc1 | 16
Cc1oc(-c2ccc(C(=O)NCCN3CCCC3)cc2)nc1CN1CCN(c2ccccc2)CC1 | -76*
Cc1nc(-c2cccc(F)c2)sc1CCNC(=O)COc1ccccc1 | 11
COCC(=O)N(C)C[C@H]1[C@H](c2ccccc2)[C@@H](CO)N1C(=O)Cc1ccncc1 | 10
COCCn1c(COc2ccc(Cl)cc2)nc2ccccc21 | 71
Cc1cc(-n2nc(-c3cccc(C(F)(F)F)c3)cc2N)nc2c1c(C)nn2C | -17
CCOCCN1CC[C@@H]2[C@H](CC1)C(=O)NC[C@@H]2c1nc(C)no1 | -5
COc1ccc(S(=O)(=O)Nc2ccc3c(c2)C(=O)N([C@H](C)CO)C[C@H](C)[C@@H](CN(C)Cc2ccc(C(F)(F)F)cc2)OCCCC[C@H](C)O3)cc1 | 6
SMILES | Tgondii IFNg
CN(C)c1nc(-c2ccccc2)nc(Nc2ccc(Cl)cc2Cl)c1C#N | 99
CS(=O)(=O)N1CCO[C@H]2[C@@H](Oc3ncccc3F)CC[C@H]21 | 127
CO[C@H]1CN(C)C(=O)c2cc(NC(=O)c3nc4ccccc4s3)ccc2OC[C@H](C)NC[C@@H]1C | -17
O=C(NCc1ccc(Cl)cc1)c1c(O)c2ccccc2n(-c2ccccc2)c1=O | -124*
CCCNC(=O)N1CC2(CCN(C(=O)Cc3cccnc3)CC2)c2c([nH]c3cc(OC)ccc23)[C@@H]1CO | 15
Cc1cc(OCC(=O)Nc2ccc(C(=O)OCC(C)C)cc2)cc(C)c1Cl | -55
O=C(O)C[C@@H]1CC[C@H]2[C@@H](COC[C@H](O)CN2S(=O)(=O)c2ccc(Oc3ccccc3)cc2)O1 | -1
O=C(C[C@H]1CC[C@H](NC(=O)C2CC2)[C@@H](CO)O1)Nc1ccccc1 | -21
O=C(Cc1csc(-c2ccccc2)n1)Nc1cccc(-n2cccn2)c1 | -13
Nc1nc(Cl)nc2c1ncn2[C@@H]1O[C@H](CO)[C@@H](O)[C@@H]1F | -74*
CC(C)CN1CCc2[nH]nc(C(=O)N3CC=CC3)c2C1 | -28
CCn1c(=O)c(-c2nc(-c3cc(C)ccc3C)no2)c(O)c2ccc(F)cc21 | -12
COc1cccc(S(=O)(=O)Nc2ccc3c(c2)CCC(=O)N3CC(C)C)c1 | -52
CN(C)S(=O)(=O)c1ccc2c(c1)cc(C(=O)NCc1ccccc1Cl)n2Cc1ccncc1 | -95*
Cc1nc(N2CCC(CO)(Cc3ccccc3)CC2)cc(-n2cccn2)n1 | -43
CCn1ccnc1CN1CC(C(=O)Nc2cccc(OC)c2)C1 | 23
Cc1ccc2c(c1C)-n1cccc1C1(CCN(S(=O)(=O)c3cccc(C#N)c3)CC1)N2 | 21
CCCNC(=O)C[C@H]1CC[C@@H]2[C@H](COC[C@H](O)CN2Cc2ccncc2)O1 | -47
CCCc1cnc(-c2cccc3[nH]ccc23)nc1 | 159
CCOCCCNC(c1ccccc1)c1ccncc1 (configuration not stated) | 3
CCc1ccc(Nc2nc(C(=O)NCc3ccc(OC)c(OC)c3)nc3ccccc23)cc1 | -79*
O=C(NC1CCCCNC1=O)c1cn(S(=O)(=O)c2ccccc2)c2ccccc12 (configuration not stated) | -41
O=C1c2cccc3cccc(c23)C(=O)N1CCO | -27
COc1ccc(CNC(=O)c2nc(Nc3ccc(C)cc3)c3ccccc3n2)c(OC)c1 | -25
N#Cc1cccc(-c2ccc(C3[C@@H]4CN(C(=O)C5CCOCC5)C[C@H]3N4)cc2)c1 (some centres not stated) | -10
